{"source": "PubChem BioAssay AID1159580", "about": "(chemical genetic matrix, 2015)", "experiment": "chemical genetic growth profiling, strain panel (AID 1159580);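 also: tested at 20 µM; growth read once vehicle control cultures reached saturation at 30 °C; 1 = growth at the plate median or of vehicle wells; lower values mean less growth of the strain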", "details": "S. cerevisiae deletion strains, growth OD", "note": "Several values for one entry are separate records, joined by “and”; a condition that tells them apart may be missing. Identical values can stand only once. The whole screen tested about 5,500 compounds, of which about 2,000 (36%) were called active. Another 18% or so got no clear call; they are omitted. This is one part of the list. Unmarked numbers belong to inactive results. Rule as the data show it: active = normalized growth mostly below about 0.91 (no sharp cut-off); inconclusive = no clear call, values can overlap the other calls; inactive = mostly above about 0.92.", "data": [{"smiles": "COc1ccc2cc1Oc1ccc(cc1)C[C@H]1c3cc(c(OC)cc3CCN1C)Oc1c(OC)c(OC)cc3c1[C@H](C2)N(C)CC3", "values": [{"measurement": "normalized growth", "setting": "locus YAL013W, strain DEP1, active compounds read low", "value": 1.01}, {"measurement": "normalized growth", "setting": "locus YAL021C, strain ccr4, active compounds read low", "value": "0.853 (active)"}, {"measurement": "normalized growth", "setting": "locus YAL026C, strain drs2, active compounds read low", "value": 1}, {"measurement": "normalized growth", "setting": "locus YAL030W, strain snc1, active compounds read low", "value": 1.01}, {"measurement": "normalized growth", "setting": "locus YBL061C, strain skt5, active compounds read low", "value": 1.01}, {"measurement": "normalized growth", "setting": "locus YBR009C, strain hhf1, active compounds read low", "value": 0.982}, {"measurement": "normalized growth", "setting": "locus YBR021W, strain FUR4, active compounds read low", "value": "0.596 (active)"}, {"measurement": "normalized growth", "setting": "locus YBR023C, strain chs3, active compounds read low", "value": 1.01}, {"measurement": "normalized growth", "setting": "locus YBR171W, strain sec66, active compounds read low", "value": 1.02}, {"measurement": "normalized growth", "setting": "locus YBR229C, strain ROT2, active compounds read low", "value": 1.01}, {"measurement": "normalized growth", "setting": "locus YBR231C, strain swc5, active compounds read low", "value": 0.988}, {"measurement": "normalized growth", "setting": "locus YBR279W, strain paf1, active compounds read low", "value": 0.998}, {"measurement": "normalized growth", "setting": "locus YCL011C, strain gbp2, active compounds read low", "value": 0.988}, {"measurement": "normalized growth", "setting": "locus YCL016C, strain dcc1, active compounds read low", "value": 0.968}, {"measurement": "normalized growth", "setting": "locus YCL029C, strain bik1, active compounds read low", "value": 1.03}, {"measurement": "normalized growth", "setting": "locus YCL069W, strain vba3, active compounds read low", "value": 1.01}, {"measurement": "normalized growth", "setting": "locus YCR088W, strain abp1, active compounds read low", "value": 1.01}, {"measurement": "normalized growth", "setting": "locus YDL005C, strain med2, active compounds read low", "value": 1}, {"measurement": "normalized growth", "setting": "locus YDL035C, strain GPR1, active compounds read low", "value": 0.977}, {"measurement": "normalized growth", "setting": "locus YDL040C, strain nat1, active compounds read low", "value": 1}, {"measurement": "normalized growth", "setting": "locus YDL074C, strain BRE1, active compounds read low", "value": 0.972}, {"measurement": "normalized growth", "setting": "locus YDL101C, strain DUN1, active compounds read low", "value": 1.01}, {"measurement": "normalized growth", "setting": "locus YDL134C, strain PPH21, active compounds read low", "value": 1.01}, {"measurement": "normalized growth", "setting": "locus YDL185W, strain tfp1, active compounds read low", "value": 1.01}, {"measurement": "normalized growth", "setting": "locus YDL192W, strain arf1, active compounds read low", "value": 0.997}, {"measurement": "normalized growth", "setting": "locus YDR001C, strain nth1, active compounds read low", "value": 1.02}, {"measurement": "normalized growth", "setting": "locus YDR069C, strain doa4, active compounds read low", "value": "0.733 (active)"}, {"measurement": "normalized growth", "setting": "locus YDR101C, strain arx1, active compounds read low", "value": 1.01}, {"measurement": "normalized growth", "setting": "locus YDR137W, strain rgp1, active compounds read low", "value": 0.998}, {"measurement": "normalized growth", "setting": "locus YDR150W, strain NUM1, active compounds read low", "value": 1.01}, {"measurement": "normalized growth", "setting": "locus YDR159W, strain sac3, active compounds read low", "value": 1.02}, {"measurement": "normalized growth", "setting": "locus YDR162C, strain NBP2, active compounds read low", "value": 0.974}, {"measurement": "normalized growth", "setting": "locus YDR195W, strain ref2", "value": 1.02}, {"measurement": "normalized growth", "setting": "locus YDR297W, strain sur2, active compounds read low", "value": 1}, {"measurement": "normalized growth", "setting": "locus YDR318W, strain mcm21, active compounds read low", "value": 1}, {"measurement": "normalized growth", "setting": "locus YDR334W, strain swr1, active compounds read low", "value": 1.01}, {"measurement": "normalized growth", "setting": "locus YDR335W, strain msn5, active compounds read low", "value": 0.999}, {"measurement": "normalized growth", "setting": "locus YDR388W, active compounds read low", "value": "0.241 (active)"}, {"measurement": "normalized growth", "setting": "locus YDR392W, strain spt3, active compounds read low", "value": 0.79}, {"measurement": "normalized growth", "setting": "locus YDR502C, strain sam2, active compounds read low", "value": 0.99}, {"measurement": "normalized growth", "setting": "locus YEL003W, strain gim4, active compounds read low", "value": 0.998}, {"measurement": "normalized growth", "setting": "locus YEL037C, strain rad23, active compounds read low", "value": 0.989}, {"measurement": "normalized growth", "setting": "locus YEL061C, strain CIN8 (second series), active compounds read low", "value": 1.01}, {"measurement": "normalized growth", "setting": "locus YEL061C, strain CIN8, active compounds read low", "value": 1.01}, {"measurement": "normalized growth", "setting": "locus YER015W, strain faa2, active compounds read low", "value": 0.997}, {"measurement": "normalized growth", "setting": "locus YER016W, strain bim1, active compounds read low", "value": 1}, {"measurement": "normalized growth", "setting": "locus YER110C, active compounds read low", "value": 1.03}, {"measurement": "normalized growth", "setting": "locus YER111C, strain swi4, active compounds read low", "value": 0.997}, {"measurement": "normalized growth", "setting": "locus YER155C, strain BEM2 (second series), active compounds read low", "value": 0.887}, {"measurement": "normalized growth", "setting": "locus YER155C, strain BEM2, active compounds read low", "value": 1.03}, {"measurement": "normalized growth", "setting": "locus YER167W, strain BCK2, active compounds read low", "value": 0.964}, {"measurement": "normalized growth", "setting": "locus YFR010W, strain ubp6, active compounds read low", "value": "0.854 (active)"}, {"measurement": "normalized growth", "setting": "locus YGL078C, strain dbp3, active compounds read low", "value": 1.01}, {"measurement": "normalized growth", "setting": "locus YGL086W, strain mad1, active compounds read low", "value": 0.983}, {"measurement": "normalized growth", "setting": "locus YGL167C, strain pmr1, active compounds read low", "value": 1}, {"measurement": "normalized growth", "setting": "locus YGL173C, strain kem1, active compounds read low", "value": 1.02}, {"measurement": "normalized growth", "setting": "locus YGL227W, strain vid30, active compounds read low", "value": 0.997}, {"measurement": "normalized growth", "setting": "locus YGL240W, strain doc1, active compounds read low", "value": 1.01}, {"measurement": "normalized growth", "setting": "locus YGL248W, strain PDE1, active compounds read low", "value": 1}, {"measurement": "normalized growth", "setting": "locus YGL253W, strain hxk2, active compounds read low", "value": 1.01}, {"measurement": "normalized growth", "setting": "locus YGR078C, strain PAC10, active compounds read low", "value": 0.996}, {"measurement": "normalized growth", "setting": "locus YGR135W, strain pre9, active compounds read low", "value": 0.931}, {"measurement": "normalized growth", "setting": "locus YGR229C, strain SMI1, active compounds read low", "value": 0.993}, {"measurement": "normalized growth", "setting": "locus YGR252W, strain gcn5, active compounds read low", "value": 0.855}, {"measurement": "normalized growth", "setting": "locus YHR013C, strain ard1, active compounds read low", "value": 0.902}, {"measurement": "normalized growth", "setting": "locus YHR027C, strain rpn1, active compounds read low", "value": 1.02}, {"measurement": "normalized growth", "setting": "locus YHR030C, strain SLT2, active compounds read low", "value": "1.01 and 1"}, {"measurement": "normalized growth", "setting": "locus YHR079C, strain IRE1 (second series), active compounds read low", "value": 1.01}, {"measurement": "normalized growth", "setting": "locus YHR079C, strain IRE1, active compounds read low", "value": 0.987}, {"measurement": "normalized growth", "setting": "locus YHR094C, strain hxt1, active compounds read low", "value": 1.02}, {"measurement": "normalized growth", "setting": "locus YHR129C, strain ARP1, active compounds read low", "value": 1.01}, {"measurement": "normalized growth", "setting": "locus YHR142W, strain chs7, active compounds read low", "value": 1.01}, {"measurement": "normalized growth", "setting": "locus YHR200W, strain rpn10, active compounds read low", "value": 0.989}, {"measurement": "normalized growth", "setting": "locus YIL066C, strain RNR3, active compounds read low", "value": 1}, {"measurement": "normalized growth", "setting": "locus YIL073C, strain SPO22, active compounds read low", "value": 1.31}, {"measurement": "normalized growth", "setting": "locus YIL125W, strain kgd1, active compounds read low", "value": 1.01}, {"measurement": "normalized growth", "setting": "locus YIR030C, strain dcg1, active compounds read low", "value": 1.02}, {"measurement": "normalized growth", "setting": "locus YJL092W, strain hpr5, active compounds read low", "value": 1.01}, {"measurement": "normalized growth", "setting": "locus YJL095W, strain BCK1 (second series), active compounds read low", "value": 1.02}, {"measurement": "normalized growth", "setting": "locus YJL095W, strain BCK1, active compounds read low", "value": "1.02 and 1.06"}, {"measurement": "normalized growth", "setting": "locus YJL115W, strain asf1, active compounds read low", "value": 1.01}, {"measurement": "normalized growth", "setting": "locus YJL129C, strain trk1, active compounds read low", "value": 1.01}, {"measurement": "normalized growth", "setting": "locus YJL134W, strain LCB3, active compounds read low", "value": 1.02}, {"measurement": "normalized growth", "setting": "locus YJL154C, strain vps35, active compounds read low", "value": 1}, {"measurement": "normalized growth", "setting": "locus YJL164C, strain tpk1, active compounds read low", "value": 0.986}, {"measurement": "normalized growth", "setting": "locus YJL166W, strain qcr8, active compounds read low", "value": 0.984}, {"measurement": "normalized growth", "setting": "locus YJL168C, strain set2, active compounds read low", "value": 1.01}, {"measurement": "normalized growth", "setting": "locus YJL187C, strain SWE1 (second series), active compounds read low", "value": 1}, {"measurement": "normalized growth", "setting": "locus YJR043C, strain POL32, active compounds read low", "value": 0.996}, {"measurement": "normalized growth", "setting": "locus YJR066W, strain TOR1, active compounds read low", "value": 0.955}, {"measurement": "normalized growth", "setting": "locus YJR075W, strain HOC1, active compounds read low", "value": 0.924}]}]}
